Most compounds without a hit are left out; they make up all but 1.2% or so of the library.
RGS8-Gao = regulators of human RGS8-Galphao interaction | multiplexed bead flow cytometry, RGS8-Galphao binding; actives lie on both sides | response (percent of control binding), % at 10 µM | 220,000 tested, 0.34% active; in the data active = response below about 60% or above about 140%; inactive = in between;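 also: Galphao activated as the GDP aluminium fluoride complex binding bead-coupled RGS8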
Target sequence (P09471 whole entry, looked up): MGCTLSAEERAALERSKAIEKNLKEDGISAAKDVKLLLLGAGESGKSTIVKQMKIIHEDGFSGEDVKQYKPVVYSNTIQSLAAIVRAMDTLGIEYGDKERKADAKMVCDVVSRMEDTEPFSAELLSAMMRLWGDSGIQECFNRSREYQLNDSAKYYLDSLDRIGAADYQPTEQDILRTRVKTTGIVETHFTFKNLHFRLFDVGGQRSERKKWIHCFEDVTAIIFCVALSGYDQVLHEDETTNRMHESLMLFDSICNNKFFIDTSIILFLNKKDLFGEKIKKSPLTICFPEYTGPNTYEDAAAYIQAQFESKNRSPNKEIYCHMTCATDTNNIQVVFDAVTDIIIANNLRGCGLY
RGS4-Gao reg = modulates binding of RGS4 to human Galphao; Multiplexed bead flow cytometry; actives lie on both sides; binding response (% of control), % at 10 µM; 220,000 tested, 0.33% active; P09471; in the data active = binding response below about 49% or above about 150%; inactive = in between;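 also: fluorescent Galphao activated with aluminum fluoride binding bead-coupled RGS4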
Avidin bead fluor = avidin bead compound fluorescence profile | Avidin beads, compound fluorescence 488/530 nm, flow cytometry; hits give high values | AID 1775 | 220,000 tested, 0.38% active | fluorescence (KMESF) at 10 µM; in the data active = fluorescence above about 47
RGS7-Gao reg = human RGS7-Galphao interaction regulation. P09471. Multiplexed bead flow cytometry, RGS7-Galphao binding; actives lie on both sides. binding response (% of control), % at 10 µM. 220,000 tested, 0.35% active; in the data active = binding response below about 49% or above about 150%; inconclusive = no clear call, values can overlap the other calls; inactive = in between;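 also: fluorescent Galphao held in activated GDP-AlF4 state binding bead-coupled RGS7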
GSH fluor = compound fluoresces at 488/530 nm on GSH beads; fluorescence (KMESF) at 10 µM; 190,000 tested, 0.25% active; AID 1776; GSH beads flow cytometry, compound fluorescence 488/530 nm; hits give high values; in the data active = fluorescence above about 89;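 also: glutathione beads carrying GST-tagged Bcl family fusion proteins plus one bare bead set; values are compound well signal with DMSO vehicle wells as background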
RGS16-Gao = RGS16-Galphao interaction regulator (human); O15492+P09471; binding response (% of control), % at 10 µM; bead-based flow cytometry RGS16-Galphao binding, fluorescence; actives lie on both sides; AID 1441; 220,000 tested, 0.38% active; call rule not given here;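 also: Galphao activated by GDP with aluminum fluoride before binding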
Target sequence (O15492 whole entry, looked up): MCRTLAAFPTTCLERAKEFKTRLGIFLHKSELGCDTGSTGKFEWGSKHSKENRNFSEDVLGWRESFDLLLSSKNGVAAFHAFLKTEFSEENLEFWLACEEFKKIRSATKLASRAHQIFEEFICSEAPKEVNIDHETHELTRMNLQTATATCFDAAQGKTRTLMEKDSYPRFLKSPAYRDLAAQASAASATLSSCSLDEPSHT
Target sequence (P09471 whole entry, looked up): as the sequence (P09471 whole entry, looked up) above
Active calls of the source: *; i = inactive; ? = inconclusive; · = no result shown; + = active, no number; [ ] = dose if it differs, or a comment.

SMILES | RGS8-Gao | RGS4-Gao reg | Avidin bead fluor | RGS7-Gao reg | GSH fluor | RGS16-Gao
CCOC(=O)c1c(C)[nH]c(C(=O)CSc2nnc(-c3ccncc3)n2CC)c1C | 99 | 101 | 13 | 100 | 36 | 105
CCOc1cc(C=O)cc(Cl)c1OCC(N)=O | 97 | 91 | 7 | 96 | 12 | 91
CCOc1ccc(CN(C)CC(=O)Nc2ccc(N3CCOCC3)cc2)cc1OC | 98 | 99 | 7 | 97 | 17 | 99
O=C(O)c1cc(NCc2ccccc2C(F)(F)F)ccc1N1CCOCC1 | 96 | 98 | 52* | 112 | 21 | 89
O=c1oc2ccccc2cc1-c1nc2c(s1)CCc1ccccc1-2 | 100 | 96 | 10 | 103 | 12 | 105
COCCNC(=O)/C(C#N)=c1\s/c(=C\c2ccccc2OC(F)F)c(=O)n1Cc1ccccc1 | 101 | 98 | 5 | 104 | 23 | 101
N#CCCn1cc(/C=N/NC(N)=S)c(-c2ccccc2)n1 | 100 | 102 | 10 | 98 | 11 | 101
Cc1ccc(-c2nn(CC(=O)NCc3cc(-c4nn(C)c(=O)c5ccccc45)ccc3C)c(=O)c3ccccc23)cc1 | 209*[activator] | +[activator] | 487* | +[activator] | 25 | i
CC(C)CC(NC(=O)C(CC(C)C)NC(=O)OC(C)(C)C)C(N)=O (configuration not stated) | 101 | 114 | 26 | 107 | 44 | 105
Cc1ccc(OCCCCn2c(CO)nc3ccccc32)cc1 | 101 | 100 | 12 | 101 | 10 | 103
CC(=O)N=c1sc2ccccc2n1C | 100 | 100 | 32 | 102 | 28 | 101
CCCCn1c(SCC(=O)N2CC(C)CC(C)C2)nc2cc(S(N)(=O)=O)ccc21 (configuration not stated) | 93 | 92 | 6 | 91 | 262* | 94
Nc1c(C(=O)NCc2ccco2)sc2nc(N3CCOCC3)c3c(c12)CCCC3 | 99 | 104 | 62* | 114 | 9 | 105
O=C(c1ccc(F)cc1)N1CCN(c2ncccn2)CC1 | 99 | 100 | 73* | 114 | 13 | 100
O=C(Nc1ccc2ccccc2c1)c1onc2c1CCCC2 | 100 | 119 | 57* | 126 | 9 | 111
O=C(CCC1CCCCC1)Nc1ccc(C(=O)c2ccncc2)cc1 | 101 | 99 | 8 | 103 | 17 | 97
COc1ccc(S(=O)(=O)N2CCOCC2)cc1NC(=O)Cc1ccccc1Cl | 102 | 103 | 14 | 107 | 18 | 102
CCCCOc1ccc(Cc2cnc(N)nc2N)cc1 | 99 | 100 | 6 | ? | · | 100
O=C(O)c1ccc2c(=O)[nH]c(CN3CCOCC3)nc2c1 | 100 | 96 | 62* | 140 | 11 | 105
O=C(CSc1nc2ccc([N+](=O)[O-])cc2[nH]1)NCCc1ccccc1 | 101 | 103 | 61* | 124 | 15 | 105
CCCOc1ccc(/C=N/NC(=O)CSc2ccccn2)cc1OC | 101 | 102 | 8 | ? | · | 102
CCn1c(COc2ccc(=O)n(-c3ccccc3)n2)nnc1SCc1cccc(OC)c1 | 13* | -20* | -1 | -3.1* | 12 | -13*
COc1cc(C(=O)NNc2nc3cc4c(cc3s2)OCO4)cc(OC)c1OC | 96 | 161*[activator] | 32 | 127 | 17 | 107
O=C(c1c[nH]c2ccc(S(=O)(=O)N3CCC4(CC3)OCCO4)cc2c1=O)N1CCOCC1 | 101 | 100 | 51* | 103 | 12 | 99
COc1ccc(CCNC(=O)/C=C/c2cc(OC)c(OC)c(OC)c2)cc1OC | 97 | 119 | 73* | ? | 15 | 99
SMILES | RGS8-Gao | RGS4-Gao reg | Avidin bead fluor | RGS7-Gao reg | GSH fluor | RGS16-Gao
O=C(Cn1cnc2ccccc21)OCC(=O)N1CCCc2ccccc21 | 103 | 104 | 7 | 101 | 253* | 105
Cc1ccsc1C(=O)OCC(=O)NCc1ccc2c(c1)OCO2 | 103 | 103 | 7 | 104 | 261* | 105
CC(=O)c1ccc(NS(=O)(=O)c2ccccc2)cc1 | 101 | 106 | 49* | 122 | 28 | 103
Cc1cc(C)c(C)c(C(=O)CSc2nnc(C)c(=O)[nH]2)c1C | 108 | 112 | 7 | 112 | 29 | 107
Cc1cc(C)n(CCOc2ccc(Cl)cc2Cl)n1 | 98 | 95 | 11 | 95 | 25 | 101
FC(F)(F)c1ccccc1NC(=S)N/N=C1\CC2CC=CC12 (configuration not stated) | 101 | 101 | 11 | 100 | 26 | 99
Cc1nc(SCn2nnc3ccccc3c2=O)nc(C)c1C | 100 | 100 | 8 | 102 | 258* | 102
CCCCN(CC)Cc1ccc(CNC(=O)Nc2ccc(Cl)cc2)o1 | 104 | 103 | 5 | 103 | 16 | 103
Clc1ccc(/C=N/Nc2nn[nH]n2)cc1 | 101 | 99 | 7 | 99 | 144* | 95
O=c1oc2cc(O)ccc2cc1-c1nc2c(s1)CCc1ccccc1-2 | 98 | 99 | 5 | 97 | 159* | 105
COC(=O)C1=C(C)NC(=O)C1(NC(=O)CN1CCCC1=O)C(F)(F)F (configuration not stated) | 101 | 104 | 55* | 110 | 22 | 103
Cc1ccnc(NS(=O)(=O)c2ccc(NC(=O)C34CC5CC(C)(CC(C)(C5)C3)C4)cc2)n1 | 103 | 102 | 8 | 103 | 37 | 103
CC(C)CNC(=O)c1ccc(Cl)c(Cl)c1 | 102 | 100 | 13 | 96 | 27 | 98
COc1ccc(CNC(=O)c2cnn3c(C(F)F)cc(C)nc23)cc1 | 95 | 103 | 94* | 132 | 11 | 88
COc1ccc(NS(=O)(=O)c2ccc3c(c2)CCO3)cc1 | 95 | 115 | 61* | ? | · | 99
CCOC(=O)c1cc(-c2ccc(OC)cc2)nc2c1c(C)nn2CCC#N | 100 | 103 | 56* | 105 | 11 | 101
CS(=O)(=O)N1CCN(c2ccccc2NC(=O)c2cccs2)CC1 | 99 | 98 | 47* | 98 | 10 | 98
CC(O)c1cccc(NC(=O)CCCc2ccccc2)c1 (configuration not stated) | 95 | 101 | 6 | 96 | 9 | 75
COc1ccc(CCNC(=O)CN(c2ccccc2OC)S(C)(=O)=O)cc1OC | 104 | 105 | 8 | 103 | 263* | 107
Cc1nnc(N(Cc2ccco2)C(=O)c2ccc(C#N)cc2)s1 | 101 | 99 | 7 | 99 | 110* | 96
CCn1c(SCC(=O)Nc2cccc(C)c2)nc2c(c1=O)SC(C)C2 (configuration not stated) | 104 | 98 | 6 | 95 | 26 | 114
CC(Oc1ccc(Cl)cc1Cl)c1nc(-c2ccc(NC(=O)c3ccccn3)cc2)no1 (configuration not stated) | 102 | 104 | 7 | 104 | 108* | 99
CCCCOC(=O)CCCN1C(=O)/C(=C2\SC(=S)N(CCCC(=O)OCCCC)C2=O)SC1=S | 92 | 100 | · | ? | · | 98
